An excerpt weighted towards active compounds, which were near 1.6% of everything screened.
KCNQ2 inh: rat KCNQ2 potassium channel inhibitors, primary screen, cell-based, CHO-K1, FluxOR thallium flux, B-score; 310,000 compounds, 1.1% hits; 20 min; active compounds read low; B-score at 10 µM; Potassium voltage-gated channel subfamily KQT member 2 (Rattus norvegicus), O88943;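 active = fluorescence ratio B-score at most minus 3 library SDs, with starting brightness B-score within 2 library SDs, cut at about -5.5 in these data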
KCNQ2 pot: potentiators of rat KCNQ2 potassium channel; B-score at 10 µM; CHO-K1 KCNQ2, FluxOR thallium flux fluorescence; active compounds read high; 310,000 compounds, 0.54% hits;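 active = fluorescence ratio B-score at least 3 SD of library B-scores, with initial fluorescence B-score within 3 of them, cut at about 5.3 in these data; same plate scores as AID 2156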;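 also: B-score of peak minus minimum over baseline fluorescence ratio after K+ and Tl+ stimulus; positive B-score means potentiation of KCNQ2 with more thallium influx and brighter signal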
KCNQ2 inh conf: rat KCNQ2 potassium channel inhibitors, confirmation, cell-based, thallium flux. shares compounds with KCNQ2 inh. KCNQ2-expressing cells, inhibition; active compounds read low. activity change, negative = inhibition, % at 10 µM. 1,000 compounds, 57% hits. AID 493025, 2011;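 also: 0% = vehicle wells and values are ratio percent relative to vehicle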
KCNQ1 spec: human KCNQ1 channel inhibition, counter-screen for KCNQ2 inhibitor project, cell-based, FluxOR thallium flux; shares compounds with KCNQ2 inh; KCNQ1-expressing cells, FluxOR thallium flux fluorescence; active compounds read low; activity change, negative = inhibition, % at 10 µM; 1,000 compounds, 15% hits; AID 493026, 2011;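 active = activity change at least 3 SD of negative controls below their mean in both duplicate wells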;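 also: CHO cells stably transfected with KCNQ1 and depolarized by potassium stimulus; peak minus minimum fluorescence over baseline after thallium addition; 0% = vehicle negative control and -100% = blank without thallium stimulus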
Target sequence (P51787 whole entry, looked up): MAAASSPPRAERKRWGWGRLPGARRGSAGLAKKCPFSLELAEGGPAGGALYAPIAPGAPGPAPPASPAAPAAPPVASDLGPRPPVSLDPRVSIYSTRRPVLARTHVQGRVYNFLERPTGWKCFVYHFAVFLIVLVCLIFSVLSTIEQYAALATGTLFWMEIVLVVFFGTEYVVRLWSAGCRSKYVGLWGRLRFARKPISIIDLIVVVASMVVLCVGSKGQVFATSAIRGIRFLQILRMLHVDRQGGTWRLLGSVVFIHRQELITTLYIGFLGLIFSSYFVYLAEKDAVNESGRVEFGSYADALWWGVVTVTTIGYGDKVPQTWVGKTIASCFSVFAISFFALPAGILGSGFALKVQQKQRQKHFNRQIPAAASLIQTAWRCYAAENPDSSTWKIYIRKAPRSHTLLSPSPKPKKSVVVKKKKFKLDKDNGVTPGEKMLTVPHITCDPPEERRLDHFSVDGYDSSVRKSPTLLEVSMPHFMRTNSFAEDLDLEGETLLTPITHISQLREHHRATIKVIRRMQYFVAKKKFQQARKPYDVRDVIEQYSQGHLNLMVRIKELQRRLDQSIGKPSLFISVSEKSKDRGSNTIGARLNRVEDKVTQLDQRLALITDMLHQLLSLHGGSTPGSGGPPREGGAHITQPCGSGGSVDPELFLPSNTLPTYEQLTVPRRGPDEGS
CHO Tl ctr: thallium flux change in parental CHO cells, counter-screen for KCNQ2 inhibitor project; AID 493029, 2011; 1,000 compounds, 14% hits; shares compounds with KCNQ2 inh; active compounds read low; activity change, % at 10 µM;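 also: 0% = vehicle negative controls with stimulus buffer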
KCNQ2 inh confirm: rat KCNQ2 channel inhibitors, confirmation, cell-based, automated patch clamp, single concentration. calls only at 10 µM. shares compounds with KCNQ2 inh. KCNQ2-expressing cells, automated patch clamp current. AID 588531, 2011. 550 compounds, 49% hits
* = called active by the depositor; i = inactive; . = no result given; + = active, no number. Unless noted, no rule for the calls is given here.

SMILES | KCNQ2 inh | KCNQ2 pot | KCNQ2 inh conf | KCNQ1 spec | CHO Tl ctr | others
Cc1cccc(CCNC(=O)C2CCCN(c3cnccn3)C2)c1 (stereo not drawn) | i | . | . | . | .
CCOc1cc(/C=N/NC(=O)CCc2n[nH]c(=O)[nH]c2=O)ccc1O | i | . | . | . | .
COc1ccccc1CNC(=O)C(CC(C)C)NC(=O)C1CCC(C)CC1 (stereo not drawn) | -8.17* | -8.17 | -28.0%* | i | i | KCNQ2 inh confirm=+
Cc1cc(C)c2nc(SC3CCOC3=O)cc(C)c2c1 (stereo not drawn) | i | 0.27 | . | . | .
COc1ccc(/C=N/n2c(N)nc(-c3ccccc3)c2-c2ccccc2)cc1 | -7.02* | -7.02 | i | i | i
Cc1cccc2nc(CNC(=O)C3CCC(=O)N(Cc4ccccc4F)C3)cn12 (stereo not drawn) | i | 0.02 | . | . | .
CCSC1=C(C#N)C(c2ccc(C)o2)CC(=O)N1 (stereo not drawn) | i | . | . | . | .
CC(C)Oc1ccc(C(CCNCc2ccc(O)cc2)c2ccccc2)cc1 (stereo not drawn) | i | . | . | . | .
CCN(Cc1ccccc1)C(=O)CCc1nnc(CCCc2ccccc2)o1 | -10.2* | -10.2 | -26.0%* | i | i | KCNQ2 inh confirm=+
N#Cc1c(NCCCO)nc(-c2ccccc2)c2c1CCCC2 | i | 1.11 | . | . | .
NC(=O)CSc1nc2c(c(=O)n1-c1ccccc1)C1(CCCCC1)Cc1ccccc1-2 | i | 0.74 | . | . | .
O=C(O)Cc1ccc(NC(=O)c2ccc(NC(=O)C3CC3)cc2)cc1 | i | 1.28 | . | . | .
Cc1cccc(-c2nc(CN3CCCC(C(=O)NC4CCCCCC4)C3)c(C)o2)c1 (stereo not drawn) | -9.66* | -9.66 | -27.5%* | i | i | KCNQ2 inh confirm=+
Cc1ccc(CSCCNC(=O)CSCc2ccc([N+](=O)[O-])cc2)cc1 | i | . | . | . | .
CCOC(=O)c1c(NC(=O)CS(=O)(=O)c2cn(CC)c3ccccc23)sc2c1CCCC2 | -10.6* | -10.6 | -36.5%* | i | i | KCNQ2 inh confirm=+
CCc1cccc(NC(=O)C2CCCN(c3ncnc4c3nc3n4CCCCC3)C2)c1 (stereo not drawn) | i | . | . | . | .
COc1cccc(NC(=O)CN2C(=O)CSc3nc(C)cc(C)c32)c1 | i | . | . | . | .
COc1ccc(CCN(C)C(=O)c2cc(-c3ccc(C)cc3)nc3ccccc23)cc1OC | -6.74* | -6.74 | -45.0%* | -45.5%* | -41.5%* | KCNQ2 inh confirm=+
COc1cc(/C=C2\SC(=Nc3ccccc3)N(Cc3ccco3)C2=O)ccc1OC(C)C(=O)O (stereo not drawn) | i | . | . | . | .
CCCN(CC(=O)Nc1ccccc1OC)C(=O)c1cc(-c2cccs2)nn1-c1ccccc1 | -9.27* | -9.27 | -32.0%* | i | i | KCNQ2 inh confirm=+
Brc1cccc(/C=N/Nc2nc(N3CCCCC3)nc(N3CCCCC3)n2)c1 | -6.89* | -6.89 | -19.0%* | i | i | KCNQ2 inh confirm=i
COC(=O)c1cn(NC(=O)Cc2ccccc2OC)c(=O)c2ccccc12 | i | . | . | . | .
COc1cc2c(cc1OC)C(C)N(C(=O)c1cc3c(s1)-c1c(C)cccc1OC3)CC2 (stereo not drawn) | -6.68* | -6.68 | -36.5%* | i | i | KCNQ2 inh confirm=+
Clc1ccc(COn2c(-c3ccccc3)nc3ccccc32)cc1 | -14.5* | -14.5 | i | i | i
COc1cccc(/C=C/C(=O)OCC(=O)N2CCN(S(=O)(=O)c3ccc(Cl)cc3)CC2)c1 | i | 2.05 | . | . | .
SMILES | KCNQ2 inh | KCNQ2 pot | KCNQ2 inh conf | KCNQ1 spec | CHO Tl ctr | others
Brc1cccc(CNc2nc3ccccc3n2CCN2CCOCC2)c1 | -8.44* | -8.44 | i | i | i
CSCCC(NC(=O)c1ccccc1Br)C(=O)N1CCCC(C(F)(F)F)C1 (stereo not drawn) | -9.31* | -9.31 | -16.0%* | i | i | KCNQ2 inh confirm=+
CCOc1ccc(OCCOCCN2CCc3ccccc3C2)cc1 | i | 1.21 | . | . | .
Cc1cccc(OCC(=O)NNC(=O)C2CCN(c3ncnc4sc(C)c(C)c34)CC2)c1 | i | . | . | . | .
Cc1ccc(Sc2ccc(NC(=O)c3ccc(S(C)(=O)=O)cc3Cl)cc2)cc1 | -8.76* | -8.76 | i | i | i
CCOC(=O)c1c(NC(=S)Nc2ccc(F)cc2)sc2c1CCC2 | -6.98* | -6.98 | i | i | i
O=C(Nc1ncccn1)c1cc(-c2cccc(Br)c2)nc2ccccc12 | i | . | . | . | .
CC1(C)CC(n2c(NCCO)nc3c(c2=O)C2(CCCC2)Cc2ccccc2-3)CCO1 (stereo not drawn) | i | . | . | . | .
O=[N+]([O-])c1c(NCCCO)cc(Sc2nc3ccccc3s2)c2nonc12 | i | . | . | . | .
C=CCn1c(C)cc(C(=O)COC(=O)COc2ccccc2C#N)c1C | i | . | . | . | .
Cc1ccc(CNS(=O)(=O)c2ccc(C(C)(C)C)cc2)n1C | -7.14* | -7.14 | . | i | i | KCNQ2 inh confirm=+
CCc1ccc(-c2nc(CN3CCC(C(=O)NCc4ccc(F)cc4)CC3)c(C)o2)cc1 | i | . | . | . | .
COC(=O)c1cc(OC)c(OC)cc1NC(=O)c1cc(-c2ccccc2)nc2ccccc12 | i | . | . | . | .
COc1ccc(N(CC(=O)N/N=C/c2cccnc2)S(=O)(=O)c2ccc(C)cc2)cc1OC | i | . | . | . | .
COc1ccc(/C=C/CN2CCCC(CO)(Cc3cccc(Cl)c3)C2)cc1 (stereo not drawn) | -6.79* | -6.79 | -23.0%* | i | i | KCNQ2 inh confirm=i
O=C1CC2(CCN(C(=O)C(=O)c3c[nH]c4ccccc34)CC2)Oc2ccccc21 | i | 0.11 | . | . | .
COc1ccc(CN(CCC(c2ccccc2)c2ccco2)C(=O)c2ccco2)cc1 (stereo not drawn) | -6.72* | -6.72 | -38.0%* | -43.0%* | -35.5%* | KCNQ2 inh confirm=i
CNC(=O)N(O)C1N(/N=C/c2ccc(SC)cc2)C(=S)SC1(C)C (stereo not drawn) | i | . | . | . | .
CC(=O)O/N=C(\N)c1cnn2c(C(F)(F)F)cc(C(F)(F)F)nc12 | i | . | . | . | .
CCOc1ccc(N(CC(=O)N2CC=C(c3ccccc3)CC2)S(=O)(=O)c2c(C)noc2C)cc1 | -8.62* | -8.62 | i | i | i
Cc1ccnc(NCc2cccc3ccccc23)c1 | -6.92* | -6.92 | -40.0%* | -29.0%* | -28.5%*
CCOc1ccccc1Nc1ccnc2cc(Cl)ccc12 | i | 0.02 | . | . | .
CC(C)(C)OC(=O)N[C@@H](Cc1ccccc1)C(=O)NCC1CCC(C(=O)O)CC1 (stereo partly drawn) | i | . | . | . | .
Cc1ccccc1Nc1nnc(-c2ccc(C(=O)NCCO)cc2)c2ccccc12 | i | . | . | . | .
COc1ccc(-c2cc(C(=O)NCC3CCCO3)c3ccccc3n2)cc1 (stereo not drawn) | i | 0.02 | . | . | .
SMILES | KCNQ2 inh | KCNQ2 pot | KCNQ2 inh conf | KCNQ1 spec | CHO Tl ctr | others
O=C(CCN1CCN(Cc2ccccc2)CC1)Nc1cccc(Br)c1 | i | . | . | . | .
CC1(C)CC(=O)C2=C(C1)N=C1SCCC(=O)N1C2c1cccc([N+](=O)[O-])c1 (stereo not drawn) | i | . | . | . | .
Cc1cccc(NCc2nc3ccccc3n2Cc2ccccc2)c1 | -8.38* | -8.38 | i | i | i
Oc1cccc2ccc(N3CCOCC3)nc12 | i | . | . | . | .
CCOc1cc(N2CCOCC2)c(OCC)cc1NC(=O)Cc1ccc(OC)c(OC)c1 | i | . | . | . | .
Brc1ccc(CSc2nnc(-c3ccccn3)n2Cc2ccco2)cc1 | i | . | . | . | .
CC(=O)Nc1cccc(C(=O)OC(C)C(=O)NCc2ccc3c(c2)OCO3)c1 (stereo not drawn) | i | 0.22 | . | . | .
